Measured values reported in PubChem BioAssay (Tox21).
Records with an inconclusive call do not appear. The source made the active and inactive calls. Calls come from the whole dose curve; as a rule, active = well fitted activation curve with a large enough effect in the signal ratio in the repeat runs (not every such curve was filed as active); inconclusive = weak or mixed curves, or effect the other way; inactive = no such curve, though single readings can be large or run the other way; the % refers to the signal ratio.

Target: Glucocorticoid receptor (Homo sapiens) (UniProt P04150)
Experiment: qHTS assay to identify small molecule agonists of the glucocorticoid receptor (GR) signaling pathway (AID 720691)
Conditions: GR-bla HeLa, beta-lactamase reporter ratio, 18 h; series mostly up to 62.4 µM; activation: at the top concentration
Source text: U.S. Tox21 Program National Center for Advancing Translational Sciences [NCATS] NIH Chemical Genomics Center [NCGC] U.S. Environmental Protection Agency [EPA] National Institutes of Environmental Health Sciences [NIEHS] National Toxicology Program [NTP] U.S. Food and Drug Administration [FDA] Tox21 Assay Overview: The Glucocorticoid receptor (GR) is one of the members of the nuclear receptor family of ligand-dependent transcription factors. GR plays a critical role in carbohydrate, protein and lipid metabolisms and programmed cell death. CellSensor GR-bla HeLa cell line (Invitrogen) contains a beta-lactamase reporter gene under the control of the glucocorticoid response element stably integrated into HeLa cells, a cervical cancer cell line that expresses glucocorticoid receptor. The activation of the reporter gene under culture conditions can be detected by fluorescence intensity. This cell line has been used to screen the Tox21 10K compound library and to identify the compounds that activate the GR signaling.
Tox21 Assay Protocol Summary: The GR-bla HeLa cells were dispensed at 1500 cells/6 ul/well in 1536-well black wall/clear bottom plates using a Multidrop Combi (ThermoFisher Scientific, Waltham, MA) dispenser. After the assay plates were incubated at a 37 C/5% CO2 incubator for 4 hours, 23 nL of compounds dissolved in DMSO, positive controls or DMSO only was transferred to the assay plate by a pintool station (Kalypsys, San Diego, CA). The plates were incubated at 37 C for 18 hours. After 1 uL of LiveBLAzerTM B/G FRET substrate was added using a Flying Reagent Dispenser (Aurora Discovery, San Diego, CA), the plates were incubated at room temperature for 2 hours, and fluorescence intensity was measured by an Envision plate reader (PerkinElmer, Shelton, CT).
% is set by controls: 0 for no effect and ±100 for the full control effect.

Glucocorticoid receptor (Homo sapiens), sequence (P04150 whole entry, looked up): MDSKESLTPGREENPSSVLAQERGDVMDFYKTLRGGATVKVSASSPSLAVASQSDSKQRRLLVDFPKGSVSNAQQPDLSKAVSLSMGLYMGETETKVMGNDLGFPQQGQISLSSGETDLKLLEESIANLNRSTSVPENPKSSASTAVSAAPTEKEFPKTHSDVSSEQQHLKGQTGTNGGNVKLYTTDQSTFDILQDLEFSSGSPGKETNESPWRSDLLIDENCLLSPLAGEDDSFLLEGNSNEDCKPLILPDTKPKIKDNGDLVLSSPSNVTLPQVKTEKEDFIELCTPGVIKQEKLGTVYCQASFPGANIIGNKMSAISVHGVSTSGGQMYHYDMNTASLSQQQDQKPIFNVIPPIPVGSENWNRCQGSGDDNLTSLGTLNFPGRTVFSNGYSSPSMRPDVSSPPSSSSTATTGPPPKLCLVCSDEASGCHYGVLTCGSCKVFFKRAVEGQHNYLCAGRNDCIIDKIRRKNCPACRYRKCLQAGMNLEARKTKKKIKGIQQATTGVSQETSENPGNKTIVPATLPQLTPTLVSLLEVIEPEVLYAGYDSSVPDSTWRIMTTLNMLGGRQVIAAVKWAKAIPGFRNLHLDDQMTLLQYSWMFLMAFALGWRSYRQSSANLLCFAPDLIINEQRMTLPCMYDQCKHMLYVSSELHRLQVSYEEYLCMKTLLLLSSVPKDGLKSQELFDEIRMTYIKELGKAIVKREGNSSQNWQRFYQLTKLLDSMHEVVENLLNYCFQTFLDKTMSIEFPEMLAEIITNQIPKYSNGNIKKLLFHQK

**Q.** With `C=CC[C@]1(O)CC[C@H]2[C@@H]3CCC4=CCCC[C@@H]4[C@H]3CC[C@@]21C` as the compound, how does the “activation” value read?
**A.** 18% (inactive)

**Q.** How did the “activation” value turn out when `CCON=O` was run?
**A.** 0.294% (inactive)

**Q.** How did the “activation” value turn out when `CC1(C)[C@H](C=C(Cl)Cl)[C@H]1C(=O)OCc1c(F)c(F)cc(F)c1F` was run?
**A.** -0.876% (inactive)

**Q.** With `CC(=O)O[C@H]1C[C@H](O[C@H]2[C@@H](O)C[C@H](O[C@H]3[C@@H](O)C[C@H](OC4CC[C@@]5(C)[C@H](CC[C@@H]6[C@@H]5CC[C@]5(C)[C@@H](C7=CC(=O)OC7)CC[C@]65O)C4)O[C@@H]3C)O[C@@H]2C)O[C@H](C)[C@H]1O[C@@H]1O[C@H](CO)[C@@H](O)[C@H](O)[C@H]1O` (stereo not given in full) as the compound, how does the “activation” value read?
**A.** -12.2% (inactive)

**Q.** How did the “activation” value turn out when `COc1ccc2c(c1)C13CCCC[C@@H]1C(C2)N(C)CC3` (stereo not given in full) was run?
**A.** -0.953% (inactive)

**Q.** With `COC(COC(N)=O)C1=C(N2CC2)C(=O)C(C)=C(N2CC2)C1=O` (stereo not given) as the compound, how does the “activation” value read?
**A.** -1.16% (inactive)

**Q.** How did the “activation” value turn out when `c1ccc2c(c1)Sc1ccccc1N2C[C@@H]1CN2CCC1CC2` was run?
**A.** -2.11% (inactive)

**Q.** For `CN[C@]1(c2ccccc2Cl)CCCCC1=O`, which “activation” value is on record?
**A.** -7.12% (inactive)

**Q.** Which Potency does the source give for `C[N+]1([O-])[C@@H]2CC(OC(=O)[C@H](CO)c3ccccc3)C[C@H]1[C@@H]1O[C@@H]12` (stereo not given in full) here?
**A.** inactive

**Q.** `O=C(O)/C=C/C(=O)O` was tested. Which Potency did it give?
**A.** inactive

**Q.** How did the “activation” value turn out when `C[C@@H]([C@H](O)c1ccccc1)N(C)C` was run?
**A.** -0.0673% (inactive)

**Q.** For `C[C@]12CC[C@H](OS(=O)(=O)O)CC1=CC[C@@H]1[C@@H]2CC[C@]2(C)C(=O)CC[C@@H]12`, which “activation” value is on record?
**A.** -0.413% (inactive)

**Q.** With `CNC1(c2ccccc2Cl)CCCCC1=O` (stereo not given) as the compound, how does the Potency read?
**A.** inactive

**Q.** For `CC(=O)[C@H]1CC[C@H]2[C@@H]3CC[C@@H]4C[C@H](O)CC[C@]4(C)[C@H]3CC[C@]12C`, which “activation” value is on record?
**A.** -7.82% (inactive)

**Q.** Which “activation” value does the source give for `CN[C@@H]1C[C@@H](c2ccc(Cl)c(Cl)c2)c2ccccc21` here?
**A.** -10.7% (inactive)

**Q.** With `OC(c1ccccc1)(c1ccccc1)C1CN2CCC1CC2` (stereo not given) as the compound, how does the “activation” value read?
**A.** -2.87% (inactive)

**Q.** How did the “activation” value turn out when `C[N+]1(C)[C@@H]2CC[C@H]1CC(OC(=O)c1c[nH]c3ccccc13)C2` (stereo not given in full) was run?
**A.** -1.78% (inactive)

**Q.** For `O=P1(N(CCCl)CCCl)NC(OO)CCO1` (stereo not given), which “activation” value is on record?
**A.** 0.458% (inactive)

**Q.** `COc1cc(C[C@H](C)N)c(OC)cc1C` was tested. Which “activation” value did it give?
**A.** -3.24% [at 79.2 µM] (inactive)

**Q.** With `C[C@@H]1[C@@H]2Cc3ccc(O)cc3[C@@]1(C)CCN2CCc1ccccc1` as the compound, how does the “activation” value read?
**A.** -1.03% (inactive)

**Q.** `CCCSc1cc(OC)c(CCN)cc1OC` was tested. Which “activation” value did it give?
**A.** -8.84% [at 79.2 µM] (inactive)

**Q.** How did the “activation” value turn out when `F/C(COc1ccc2c(c1)[nH]c1ccccc12)=C1/CN2CCC1CC2` was run?
**A.** -9.11% (inactive)

**Q.** With `CC(C)C[C@H](CN)CC(=O)O` as the compound, how does the “activation” value read?
**A.** -0.141% (inactive)

**Q.** How did the “activation” value turn out when `C[C@H]1[C@H]2Cc3ccc(O)cc3[C@]1(C)CCN2CCc1ccccc1` was run?
**A.** 0.258% (inactive)

**Q.** How did the “activation” value turn out when `CCOc1ccc2c3c1O[C@H]1[C@@H](O)C=C[C@H]4[C@@H](C2)N(C)CC[C@@]341` was run?
**A.** -1.66% (inactive)

**Q.** `CC(C)(O)[C@@H]1[C@H]2OC(=O)[C@@H]1[C@]1(O)C[C@H]3O[C@]34C(=O)O[C@H]2[C@]14C` was tested. Which Potency did it give?
**A.** inactive

**Q.** Which “activation” value does the source give for `CCCCNCC(O)c1ccc(O)cc1` (stereo not given) here?
**A.** 0.125% (inactive)

**Q.** `[S]=[Sb](=[S])[S][Sb](=[S])=[S]` was tested. Which “activation” value did it give?
**A.** -0.854% (inactive)

**Q.** With `COc1ccc2c3c1O[C@H]1[C@@H](O)C=C[C@H]4[C@@H](C2)NCC[C@@]341` as the compound, how does the Potency read?
**A.** inactive

**Q.** Which “activation” value does the source give for `C=C[C@H]1CN2CC[C@H]1C[C@@H]2[C@@H](O)c1ccnc2ccccc12` here?
**A.** -0.019% (inactive)

**Q.** For `CC(=O)O[C@H]1CC[C@H]2[C@@H]3CCC4=CC(=O)CCC4=C3C=C[C@]12C`, which “activation” value is on record?
**A.** -10.6% (inactive)

**Q.** `NC(=O)CN1CC(O)CC1=O` (stereo not given) was tested. Which “activation” value did it give?
**A.** 1.9% (inactive)

**Q.** For `CCN(CC)/[N+]([O-])=N/O`, which “activation” value is on record?
**A.** -3.4% (inactive)

**Q.** `CC1(C)S[C@@H]2[C@H](N)C(=O)N2[C@H]1C(=O)O` was tested. Which “activation” value did it give?
**A.** -2.24% [at 29.2 µM] (inactive)

**Q.** How did the “activation” value turn out when `O=c1c2ccccc2[se]n1-c1ccccc1` was run?
**A.** 0.0173% (inactive)

**Q.** For `CC(=O)O[C@H]1C[C@H](O[C@H]2[C@@H](O)C[C@H](O[C@H]3[C@@H](O)C[C@H](O[C@H]4CC[C@@]5(C)[C@H](CC[C@@H]6[C@@H]5C[C@@H](O)[C@]5(C)[C@@H](C7=CC(=O)OC7)CC[C@]65O)C4)O[C@@H]3C)O[C@@H]2C)O[C@H](C)[C@H]1O[C@@H]1O[C@H](CO)[C@@H](O)[C@H](O)[C@H]1O`, which “activation” value is on record?
**A.** -10.4% (inactive)

**Q.** For `CCC1(c2ccccc2)C(=O)NC(=O)N(C)C1=O` (stereo not given), which “activation” value is on record?
**A.** 0.908% (inactive)

**Q.** `COC([CH2][Hg])CNC(=O)c1ccccc1OCC(=O)O` (stereo not given) was tested. Which “activation” value did it give?
**A.** 6.08% (inactive)

**Q.** `NCC(O)c1cccc(O)c1` (stereo not given) was tested. Which “activation” value did it give?
**A.** -0.606% (inactive)

**Q.** Which “activation” value does the source give for `C[C@]12CC[C@H](O)C[C@H]1CC[C@@H]1[C@@H]2CC[C@]2(C)[C@@H](c3ccc(=O)oc3)C[C@H]3O[C@]132` here?
**A.** -12.8% (inactive)
